Inconclusive results are not listed. The source made the active and inactive calls. Calls come from the whole dose curve; as a rule, active = well fitted curve in the direction sought with a large enough effect; inconclusive = small, poorly fitted or top-dose-only effect, or effect the other way, or another doubt; inactive = no such curve, though single readings can be large or run the other way.
Target: Lysosomal acid glucosylceramidase (Homo sapiens) (UniProt P04062)
Assay: qHTS Assay for Inhibitors and Activators of N370S glucocerebrosidase as a Potential Chaperone Treatment of Gaucher Disease: Purified N370S Glucocerebrosidase
Conditions: purified N370S GC, 4-MU-glucoside fluorescence, 40 min; series mostly up to 76.9 µM; activity change, negative = inhibition: at the top concentration
Source text: NIH Chemical Genomics Center [NCGC] NIH Molecular Libraries Probe Production Centers Network [MLPCN] MLPCN Grant: MH086442-01 Assay Submitter (PI): Wei Zheng Glucocerebrosidase (GC) catalyzes the hydrolysis of beta-glucocerebroside to glucose and ceramide in lysosomes. Mutations in the glucocerebrosidase gene result in Gaucher disease, an autosomal recessive lysosomal storage disorder. Many of the mutations encountered in patients with Gaucher disease are missense alterations that may cause misfolding, decreased stability and/or mistrafficking of this lysosomal protein. […] These inhibitors include iminosugar analogs and three non-iminosugar inhibitors identified from a previous HTS of 62,000 compounds with the wild type recombinant enzyme. However, the enhancement of enzyme activity by the chaperone action of an enzyme inhibitor must be balanced against the direct inhibition of the enzyme. An enzyme activator could also function as a chaperone by binding to the enzyme and helping to correct its misfolding and mistrafficking. While activators for GC have not yet been identified, they may have better therapeutic potential than inhibitors. Therefore the discovery and development of chemical activators may provide a new strategy for the chaperone therapy. We have optimized a new assay using N370S mutant GC derived from the spleen of a Gaucher patient. […] In addition, the MLPCN compound library has expanded, which increases the chance of finding new and better probes. This assay characterizes compound activity using purified mutant enzyme instead of tissue homogenate. Compound activity differences may be due to the absence of endogenous cofactors found in tissue homogenate.
NCGC Assay Protocol Summary: This is a fluorogenic enzyme assay with 4-methylumbelliferyl-beta-D-glucopyranoside as the substrate and purified N370S glucocerebrosidase as the enzyme preparation. Upon the hydrolysis of this fluorogenic substrate, the resulting product, […] which can be detected by a standard fluorescence plate reader. Data were normalized to the controls for basal activity (without enzyme) and 100% activity (with enzyme). The AC50 values were determined from concentration-response data modeled with the standard Hill equation. Assay buffer: 50 mM citric acid (titrated with potassium phosphate to pH 5.0), 100 mM potassium chloride, 10 mM sodium chloride, 1 mM magnesium chloride, 0.01% Tween-20. 1536-well assay protocol: (1) Add 2 ul/well of glucocerebrosidase enzyme solution (5 nM final) (2) Add 23 nL compounds in DMSO solution. The final titration was 0.5 nM to 58 uM. (3) Add 2 ul of substrate (1 mM final) (4) Incubate at 37C for 40 min. (5) Add 2 ul stop solution (1M NaOH and 1M Glycine mixture, pH 10) (6) Detect the assay plate in a ViewLux plate reader (PerkinElmer) with Ex=365 nm and Em=440nm. Keywords: Glucocerebrosidase, beta-glucosidase, Gaucher Disease, pharmacological chaperone, chaperone therapy, high throughput screening, glucocerebrosidase inhibitor, MLSMR, MLSCN, NIH Roadmap, qHTS and NCGC

Lysosomal acid glucosylceramidase (Homo sapiens), sequence (P04062 whole entry N409S): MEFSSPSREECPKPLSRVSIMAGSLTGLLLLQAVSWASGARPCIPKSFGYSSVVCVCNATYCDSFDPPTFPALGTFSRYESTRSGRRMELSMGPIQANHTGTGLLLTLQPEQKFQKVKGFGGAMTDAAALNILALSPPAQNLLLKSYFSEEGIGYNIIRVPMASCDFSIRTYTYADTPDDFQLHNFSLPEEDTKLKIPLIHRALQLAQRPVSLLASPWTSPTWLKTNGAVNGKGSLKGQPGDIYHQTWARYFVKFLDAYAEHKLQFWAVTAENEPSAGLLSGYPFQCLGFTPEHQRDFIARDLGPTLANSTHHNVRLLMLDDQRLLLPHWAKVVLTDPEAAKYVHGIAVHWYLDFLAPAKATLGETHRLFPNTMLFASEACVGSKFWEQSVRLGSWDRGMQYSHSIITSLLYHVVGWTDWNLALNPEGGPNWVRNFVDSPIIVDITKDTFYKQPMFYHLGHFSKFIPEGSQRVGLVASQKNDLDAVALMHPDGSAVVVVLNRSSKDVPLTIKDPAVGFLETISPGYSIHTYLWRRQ

Activity change, negative = inhibition, inactive:
O=S(=O)(Cc1ccccc1)N1CCN(c2nc(-c3cccs3)nc3ccccc23)CC1 -7.06%, NS(=O)(=O)c1ccc(S(=O)(=O)N2CCN(c3nc(-c4cccs4)nc4ccccc34)CC2)cc1 -5.7% [at 57.5 µM], COc1ccc(-c2nc(N3CCN(S(=O)(=O)c4ccc(C)cc4)CC3)c3ccccc3n2)cc1 0.376%, c1csc(-c2nc(NCC3CCCO3)c3ccccc3n2)c1 (centres undefined) -4.41%, O=S(=O)(c1ccccc1C(F)(F)F)N1CCN(c2nc(-c3cccs3)nc3ccccc23)CC1 -12.1% [at 57.5 µM], OCCNc1nc(-c2cccs2)nc2ccccc12 -5.11%, O=S(=O)(c1ccc(F)cc1)N1CCN(c2nc(-c3cccc(Br)c3)nc3ccccc23)CC1 -3.8%, O=S(=O)(c1ccc(Cl)cc1)N1CCN(c2nc(-c3ccc(Cl)cc3)nc3ccccc23)CC1 -6.99%, O=S(=O)(c1ccccc1)N1CCN(c2nc(-c3ccc(F)cc3)nc3cc(Cl)ccc23)CC1 3.68%, O=S(=O)(c1ccc(Cl)cc1)N1CCN(c2nc(-c3cccc(Br)c3)nc3ccccc23)CC1 -1.13%, O=S(=O)(c1ccc2c(c1)OCCO2)N1CCN(c2nc(-c3ccccc3)nc3ccccc23)CC1 -8.13%, Cc1ccc(S(=O)(=O)N2CCN(c3nc(-c4ccc(F)cc4)nc4cc(Cl)ccc34)CC2)cc1 -2.41%, Cc1ccccc1S(=O)(=O)N1CCN(c2nc(-c3cccs3)nc3ccccc23)CC1 -5.57%, O=S(=O)(c1cccs1)N1CCN(c2nc(-c3cccs3)nc3ccccc23)CC1 8.37%, O=S(=O)(c1ccc2c(c1)OCCO2)N1CCN(c2nc(-c3cccs3)nc3ccccc23)CC1 -9.01% [at 57.5 µM], CC(C)(C)c1ccc(S(=O)(=O)N2CCN(c3nc(-c4cccs4)nc4ccccc34)CC2)cc1 -6.34%, O=S(=O)(c1cccc2ccccc12)N1CCN(c2nc(-c3cccs3)nc3ccccc23)CC1 -3%, COc1ccc(-c2nc(N3CCN(S(=O)(=O)c4ccc(F)cc4)CC3)c3ccccc3n2)cc1 2.48%, O=S(=O)(c1ccc2ccccc2c1)N1CCN(c2nc(-c3cccs3)nc3ccccc23)CC1 3.55%, CC(C)C(C)NC(=O)CSc1nc2scc(-c3ccco3)c2c(=O)n1-c1ccccc1 (centres undefined) 2.6% [at 57.5 µM], O=S(=O)(c1ccccc1Cl)N1CCN(c2nc(-c3cccs3)nc3ccccc23)CC1 1.47%, COc1cccc(S(=O)(=O)N2CCN(c3nc(-c4cccs4)nc4ccccc34)CC2)c1 4.33%, O=C(c1ccc2c(c1)OCCO2)N1CCN(c2nc(-c3cccs3)nc3ccccc23)CC1 -8.39%, Cc1ccc(-c2nc(N3CCN(S(=O)(=O)c4ccc(F)cc4)CC3)c3ccc(Cl)cc3n2)cc1 -0.326%, O=S(=O)(c1ccc(F)cc1)N1CCN(c2nc(-c3ccc(F)cc3)nc3cc(Cl)ccc23)CC1 12.5%, Cc1cccc(S(=O)(=O)N2CCN(c3nc(-c4cccs4)nc4ccccc34)CC2)c1 -0.788%, O=S(=O)(c1cccc(C(F)(F)F)c1)N1CCN(c2nc(-c3cccs3)nc3cc(Cl)ccc23)CC1 -2.84%, N#Cc1ccc(S(=O)(=O)N2CCN(c3nc(-c4cccs4)nc4ccccc34)CC2)cc1 0.866% [at 57.5 µM], COc1ccc(-c2nc(N3CCN(S(=O)(=O)c4ccccc4)CC3)c3ccccc3n2)cc1 -1.92%, COc1ccc(S(=O)(=O)N2CCN(c3nc(-c4cccs4)nc4ccccc34)CC2)cc1 -1.81%, O=S(=O)(c1ccc(F)cc1)N1CCN(c2nc(-c3cccs3)nc3cc(Cl)ccc23)CC1 18.9%, O=S(=O)(c1ccc(F)cc1)N1CCN(c2nc(-c3ccccc3)nc3cc(Cl)ccc23)CC1 11.3%, O=S(=O)(c1ccc(Cl)cc1)N1CCN(c2nc(-c3ccc(F)cc3)nc3cc(Cl)ccc23)CC1 -3.17%

Potency, active:
CC(C)(C)C(=O)OCCNc1nc(-c2ccccc2)nc2ccccc12 8.91 µM, S=C(NCCCc1cnc[nH]1)NCCCN(Cc1ccc(Cl)c(Cl)c1)c1ccc(Br)cn1 2.51 µM, O=S(=O)(c1ccc(Cl)cc1)N1CCN(c2nc(Nc3cc(Cl)ccc3O)nc3ccccc23)CC1 14.1 µM, Cc1cc(C)cc(N(CC(=O)NC2CCCCCC2)S(=O)(=O)c2c(C)[nH]c(=O)[nH]c2=O)c1 1.58 µM

Potency, inactive:
O=S(=O)(c1ccc(Cl)cc1)N1CCN(c2nc(-c3cccs3)nc3ccccc23)CC1, Cc1ccc(S(=O)(=O)N2CCN(c3nc(-c4cccs4)nc4ccccc34)CC2)cc1

From PubChem BioAssay AID2597 (National Center for Advancing Translational Sciences (NCATS), 2010)
